MsrA act = activates bovine MsrA enzyme; purified bovine MsrA, absorbance read-out; activation, % at 10.6 µM; 360,000 compounds, 0.3% hits; in the data active means activation above about 7.5%;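 further: 0% = vehicle and 100% = reference activator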
MsrA inh = inhibitors of bovine MsrA. 360,000 compounds, 0.75% hits. inhibition, % at 15.5 µM. purified bovine MsrA, absorbance read-out. AID 651718; in the data active means inhibition above about 4.5%;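 further: 0% = vehicle wells with enzyme and 100% = reference inhibitor wells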
Mot1-301 SUMO = inhibitors of SUMOylation pathway: yeast Mot1-301 growth rescue. S. cerevisiae Mot1-301 growth rescue, ATP luminescence, 38.5C; percent above DMSO median, 100 means doubled. growth rescue, % at 18.8 µM. 320,000 compounds, 1% hits. AID 2716;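 active means every valid replicate shows activation above 250% relative to neutral control wells; inactive means the rest, any valid replicate at or below 250%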;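 further: OY570 slx delta 5 strain wells were the positive control but not used for scaling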
PKA-R1A act = activators of PKA-R1A complex; activation, % at 11.4 µM; 340,000 compounds, 0.083% hits; PKA-R1A dissociation, Cy5-IP20 fluorescence polarization; scaled: DMSO 0%, 113 µM cGMP 100%; P00514+P68181;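 active means percent activation above the mean of all tested compounds plus 3 SD, cut at about 19% in these data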;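 further: higher means more PKAc released from R1A so a rise in polarization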
PKA-R2B act = activates the human PKA-R2B holoenzyme complex. PKA-R2B holoenzyme dissociation, Cy5-IP20 fluorescence polarization; R2B truncated from residue 108, S112A mutant; 0% DMSO only, 100% 113 µM cGMP. activation, % at 11.4 µM. 340,000 compounds, 0.079% hits. AID 504700;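 active means activation above a cutoff set at the mean over all compounds plus 3 SD, cut at about 18% in these data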;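 further: higher means more holoenzyme dissociation and a rise in polarization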
Target sequence (P31323 whole entry, looked up, other chains not shown, the tested form may be a part): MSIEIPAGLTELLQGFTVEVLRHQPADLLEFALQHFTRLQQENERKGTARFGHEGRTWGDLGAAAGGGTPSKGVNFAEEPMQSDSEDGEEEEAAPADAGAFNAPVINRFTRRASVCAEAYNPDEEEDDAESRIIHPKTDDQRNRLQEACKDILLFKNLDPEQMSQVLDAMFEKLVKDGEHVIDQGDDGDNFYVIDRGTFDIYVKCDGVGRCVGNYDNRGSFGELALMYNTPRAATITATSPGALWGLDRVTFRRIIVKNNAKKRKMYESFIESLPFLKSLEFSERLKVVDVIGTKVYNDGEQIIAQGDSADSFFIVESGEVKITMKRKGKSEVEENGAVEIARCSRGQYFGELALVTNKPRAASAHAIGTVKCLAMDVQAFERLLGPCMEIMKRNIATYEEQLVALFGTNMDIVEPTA
Yeast Mot1 SUMO = yeast SUMO pathway inhibition in dose response; S. cerevisiae Mot1-301 galactose growth, ATP luminescence, 24 h; -100 = growth of slx-deleted rescue strain; 2,300 tested, under 10 active; shares compounds with Mot1-301 SUMO; growth activity, percent, % at 42 µM;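 active means Signal drops as the depositor expects, and the fitted half-maximal dose is no more than ten times the top valid tested dose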;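 further: more negative values mean stronger growth rescue toward the control strain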
Numbers without * were called inactive; · = no result shown; + = active, no number; [ ] = another dose, or the depositor's remark. This is a sample that favours compounds with a hit; in the whole collection about 2% have one here.

SMILES	MsrA act	MsrA inh	Mot1-301 SUMO	PKA-R1A act	PKA-R2B act	others
CC(C)[C@@H](NC(=O)OC(C)(C)C)c1cc(C(=O)c2c(-c3ccccc3)[nH]c3ccccc23)c(N)s1	·	2	·	·	·
CC1CC(C)CN(S(=O)(=O)N2CCCC(C(=O)NC(C)c3ccccc3)C2)C1 (stereo unspecified)	-2	1	14	-9	1
Cc1ccc(Oc2ccccc2NC(=O)C2=COCCO2)cc1	-11	0	416*	-8	-5	Yeast Mot1 SUMO=0
CCOc1cc(NC(=O)c2cccs2)c(OCC)cc1NC(=O)CCC(=O)NCCN1CCOCC1	-2	2	388*	5	2	Yeast Mot1 SUMO=1
COc1cc(C(C2C(=O)CC(C)(C)CC2=O)C2C(=O)CC(C)(C)CC2=O)cc(OC)c1OC	-2	2	-17	3	2
OC1CN=C2CCCc3c2n(c2ccc(Cl)cc32)C1 (stereo unspecified)	-4	1	368*	7	5	Yeast Mot1 SUMO=0
COC(=O)c1cc2c(c3c4cc(OC)ccc4n(S(=O)(=O)c4ccc(OC)cc4)c13)C(=O)N(Cc1ccc(N(C)C)cc1)C2	·	1	·	·	·
COc1ccc(OCC(O)CN2C(=O)NC(C)(C)C2=O)cc1 (stereo unspecified)	0	1	+	-4	-7	Yeast Mot1 SUMO=2
Nc1cc(-c2ccc(Cl)cc2)nn1S(=O)(=O)c1ccc(Cl)cc1	-9	0	545*	-16	-7	Yeast Mot1 SUMO=0
Clc1cc(Br)ccc1OCCOCCN1CCOCC1	2	2	504*	-12	0	Yeast Mot1 SUMO=0
COC(=O)C1=C(C)N(Cc2ccccc2C(F)(F)F)C(=NCC2CC2)NC1CCc1ccccc1 (stereo unspecified)	·	-1	·	·	·
CCCS(=O)(=O)N1CCC(C(=O)N2CCc3ccccc3C2)CC1	3	0	397*	-6	-7	Yeast Mot1 SUMO=0
COC(=O)C1=C(C)N(Cc2ccc(C(F)(F)F)cc2)C(=NCc2cc(OC)c(OC)c(OC)c2)NC1c1cccc(Cl)c1 (stereo unspecified)	·	0	·	·	·
NC(=O)c1cccc2cc3ccccc3cc12	-2	0	625*	-4	-13	Yeast Mot1 SUMO=1
CCOC(=O)N1CCC(NS(=O)(=O)c2ccc(C)c(Cl)c2)CC1	-1	1	559*	·	·	Yeast Mot1 SUMO=0
Cc1cc(S(=O)(=O)NCC(C)C)ccc1OCC(=O)N1CCOCC1	3	-1	867*	-10	-13	Yeast Mot1 SUMO=0
CCCc1nnc(NC(=O)c2cn(CC)c3cc(N4CCN(C)CC4)c(F)cc3c2=O)s1	-1	1	644*	·	·	Yeast Mot1 SUMO=0[21 µM]
O=C(C1CCN(S(=O)(=O)N2CCC3(CC2)OCCO3)CC1)N1CCC(Cc2ccccc2)CC1	-4	1	398*	-11	0	Yeast Mot1 SUMO=0
CC(=O)Oc1cccc(N2C(=O)c3ccc(C(=O)Nc4c[nH]c(=O)[nH]c4=O)cc3C2=O)c1	-2	·	554*	1	2	Yeast Mot1 SUMO=0
CC(c1ccccn1)N(CCN(C)C)C(=S)Nc1cccc(F)c1 (stereo unspecified)	-5	·	436*	-6	0	Yeast Mot1 SUMO=0
CCOc1cc(NC(=S)NCCCN2CCOCC2)c(OCC)cc1NC(=O)c1cccs1	3	1	0	-3	1
O=C(COc1cccc2cccnc12)N1CCc2ccccc21	-10	0	561*	-4	3	Yeast Mot1 SUMO=-1
O=C(C1CCC(CNc2c(N3CCCCC3)c(=O)c2=O)CC1)N1CCN(C2CCCCC2)CC1 (stereo unspecified)	-3	0	499*	3	4	Yeast Mot1 SUMO=1
N#Cc1ccc(Oc2cccc3cccnc23)c([N+](=O)[O-])c1	-9	0	10	-5	-6
CCn1nnc(-c2ccccc2NC(=O)c2cnccn2)n1	-2	2	407*	5	1	Yeast Mot1 SUMO=0
SMILES	MsrA act	MsrA inh	Mot1-301 SUMO	PKA-R1A act	PKA-R2B act	others
Cc1cc2c(cc1C)-c1nnnn1C(N1CCCCC1)C(=O)N2 (stereo unspecified)	·	-1	·	·	·
CC(C)(C)NC(=S)NCc1cccnc1	-1	-1	978*	-2	-6	Yeast Mot1 SUMO=1
Cc1ccc(NNC(=O)c2cc(C)on2)c(C)c1	-4	-2	4	-4	-8
O=CNCc1nc2ccccc2n1CCc1ccccc1	-4	0	64	-6	6
Fc1ccc2[nH]c3c(N4CCc5ccccc5C4)ncnc3c2c1	-2	1	122	·	·
CCCOc1ccc(C(O)C(CN2CCOCC2)c2ccccc2)cc1 (stereo unspecified)	0	1	20	5	10
COc1ccc(-n2cnnc2SCC(=O)NC2CC2)cc1	-1	0	·	6	-4
CC1(C(=O)NC2CCCCCC2)CCN1C(=O)C1(c2ccccc2)CC1 (stereo unspecified)	0	-2	·	·	·
CN(C)c1cccc(C(=O)Nc2cc(C(F)(F)F)ccc2-n2cnc3ccccc32)c1	-5	1	400*	0	-6	Yeast Mot1 SUMO=0
CCCCCCOc1ccc(N2C(=O)CC(N3CCC(C(=O)OCC)CC3)C2=O)cc1 (stereo unspecified)	-9	0	553*	-6	-10	Yeast Mot1 SUMO=0
Cc1ccc(C(C(=O)Nc2ccc3c(c2)OCO3)N(C)C(=O)Cc2c[nH]c3ccccc23)cc1 (stereo unspecified)	-13	-2	756*	4	4	Yeast Mot1 SUMO=0
COc1ccc(CCNC(=O)Cn2c(=O)n(Cc3ccco3)c(=O)c3ccc(Cl)cc32)cc1OC	-4	-2	·	3	-12
Cc1cc2c(c(=O)o1)[C@@]1(C(=O)Nc3ccccc31)C1=C(CCCC1=O)O2	·	0	·	·	·
CN1CCN(C(=O)c2cnn(-c3ccccc3)c2NC(=O)c2ccccc2Br)CC1	-1	0	331*	-4	-5
CN(C)/C=C1\Oc2ccc3ccccc3c2C1=O	-5	-1	1	14	3
O=C(c1cccnc1)N1CCN(C(=O)c2cccc(Cl)c2)CC1	0	-1	-23	-4	-9
COCCNC(=S)N/N=C(\C)c1ccc(OC)cc1	-3	2	50	-5	4
N#C/C(=C/c1ccc(CNS(=O)(=O)c2ccccc2)o1)C(N)=O	-13	4	3	-8	7
COc1cc(S(=O)(=O)N2CCN(c3ccccc3)CC2)ccc1F	-1	-1	647*	-2	4	Yeast Mot1 SUMO=0
CN(Cc1ccccc1)c1ccc(S(=O)(=O)N2CCC(C(=O)O)CC2)cc1[N+](=O)[O-]	-11	0	550*	-4	-6	Yeast Mot1 SUMO=0
O=[N+]([O-])c1ccc(N/N=C/c2cccc(O)c2O)cc1	-3	2	317*	-6	-4
